CYP2C19 activ: increases human CYP2C19 enzyme activity; P33261; recombinant CYP2C19, luciferin-H EGE luminescence; active compounds read high; 0 = fully inhibited enzyme, 1 = untreated enzyme; activation factor at 5 µM; 96,000 tested, under 10 active; AID 1025;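 active = activation factor of at least 2 at 5 µM in the primary screen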;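 also: 0 = wells with 2.5 mM tranylcypromine and 1 = vehicle-only wells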
Target sequence (P33261 whole entry, looked up): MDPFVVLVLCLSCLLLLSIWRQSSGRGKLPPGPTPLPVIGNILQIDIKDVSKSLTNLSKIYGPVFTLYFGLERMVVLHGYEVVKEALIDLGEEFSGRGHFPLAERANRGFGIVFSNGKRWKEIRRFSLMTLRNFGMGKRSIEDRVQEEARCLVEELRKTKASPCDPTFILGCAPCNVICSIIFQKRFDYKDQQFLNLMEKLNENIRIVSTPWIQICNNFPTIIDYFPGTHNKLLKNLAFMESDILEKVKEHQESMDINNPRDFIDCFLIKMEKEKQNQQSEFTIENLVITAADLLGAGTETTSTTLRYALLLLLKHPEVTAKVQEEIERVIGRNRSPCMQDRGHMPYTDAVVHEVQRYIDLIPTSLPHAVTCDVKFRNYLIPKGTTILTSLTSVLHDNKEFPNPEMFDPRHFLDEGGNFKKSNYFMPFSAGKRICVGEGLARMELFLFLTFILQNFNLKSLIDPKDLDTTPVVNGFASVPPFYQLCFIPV
CYP2C9 act: increases human cytochrome P450 2C9 activity. recombinant CYP2C9, luciferin-H conversion, luminescence; active compounds read high; factor 1 = untreated enzyme, 0 = blocked. P11712. hit rate 1.4% among 96,000. activation factor at 5 µM;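 active = activation factor of 2 or more for CYP2C9 at a 5 µM dose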;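 also: 0 = sulfaphenazole-blocked wells and 1 = vehicle-only wells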
CYP2C9 inh: human CYP2C9 inhibition | CYP2C9 Supersomes, luciferin-H conversion, luminescence | inhibition, % at 5 µM | P11712 | hit rate 20% among 96,000;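 active = blocking of liver enzyme CYP2C9 beyond about 50% at 5 µM, limit read from the data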
Cav32 inh: blocks human Cav3.2 T-type calcium channel. O95180. Cav3.2-expressing cells, Fluo-4 calcium fluorescence FDSS; active compounds read low. B-score at 10 µM. hit rate 4% among 100,000. AID 449739;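 active = single-dose well whose peak fluorescence ratio is a statistical outlier from its plate by either plate-standardised score or position-corrected B-score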
CYP2C19 inh: inhibitors of human CYP2C19 | CYP2C19 Supersomes, luciferin-H EGE luminescence, 30 min | inhibition, % at 5 µM | hit rate 21% among 96,000;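 active = CYP2C19 inhibition above a set limit at 5 µM in the primary screen, cut at about 50% in these data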;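 also: plate controls were negative control wells for no effect and 2.5 mM tranylcypromine positive control for full effect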
* hit, by the source's call; nt = not tested or not shown. A selection: hits, their analogues and other compounds. The true share with any hit is near 27%.

SMILES	CYP2C19 activ	CYP2C9 act	CYP2C9 inh	Cav32 inh	CYP2C19 inh
O=C(NCCCN1CCOCC1)c1cc(-c2cccs2)on1	1	1	-2	0.84	-2
O=C(NCc1ccc(Cl)cc1)c1ccc(Cn2cc(C(F)(F)F)ccc2=O)cc1	0.9	0.5	47	-5.7*	10
COc1cc(CNCCSc2nnnn2C)cc(OC)c1OC	0.4	1	4	0.36	57*
O=C1C(c2ccc(F)cc2)N(Cc2ccc3c(c2)OCO3)C(=O)CN1C1CCCCC1 (stereo not given)	0.8	0.7	33	0.027	19
CCC(=O)Nc1cccc(NC(=O)CN2CCN(c3ccccc3OC)CC2)c1	0.7	0.9	15	0.14	26
O=C(c1ccccc1)N1CCN(C2CC(=O)N(CCc3ccccc3)C2=O)CC1 (stereo not given)	1.1	1.1	-9	0.19	-10
CCOC(=O)C1=C(C)NC(C)=C(C(=O)OCC)C1C(=O)OC1CCOC1=O (stereo not given)	0.7	1	-4	-0.0096	28
N#CC1=C(SCc2ccccc2)NC2=C(C(=O)CCC2)C1c1ccc2c(c1)OCO2 (stereo not given)	0.6	0.6	43	-1.1	40
O=C(Nc1ccc2c(c1)CCC2)c1cnccn1	0.3	1.1	-10	-0.82	68*
COC(=O)c1cc2sc(Cl)cc2n1CC(=O)Nc1cccc(SC)c1	0.6	0.3	75*	-0.79	44
c1csc(C2C3=C(Nc4ncnn42)c2ccccc2OC3)c1 (stereo not given)	0.7	0.6	37	-0.65	29
CCN(CC)S(=O)(=O)c1ccc2oc(C(=O)O)c(C)c2c1	1	0.2	77*	0.8	-4
COc1ccccc1-c1nc(-c2ccccn2)no1	0.2	0.7	31	nt	79*
CNC(=O)COC(=O)c1ccccc1Oc1ccccc1	0.7	1	-3	nt	34
Cc1cc(C)nc(NS(=O)(=O)c2ccc(NC(=O)c3ccc4c(c3)OCO4)cc2)n1	0.9	0.5	52*	0.045	9
O=C(Nc1cccc(NC(=O)c2cccs2)c1)c1ccco1	1.1	0.8	20	0.0055	-10
CCOC(=O)c1ccc(N2C(=O)c3n[nH]c(C)c3C2c2ccc(OC)cc2)cc1 (stereo not given)	0.1	0.1	93*	-0.17	90*
COC(=O)Cn1cnc(=O)c(C#N)c1/C=C/N(C)C	1.1	1	0	0.44	-14
CCCCn1c(NC(=O)c2ccccc2)c(C#N)c2nc3ccccc3nc21	1	0.2	81*	nt	-1
O=C(CC(c1ccccc1)c1ccccc1)Nc1ncn[nH]1	0.5	0.2	83*	0.87	50*
Cc1ccccc1-n1c(SCC(=O)c2cc(C)n(C)c2C)nnc1-c1ccncc1	0	0.1	92*	1.6	99*
O=C(/C=C/c1ccccc1)N1CCN(c2cccc(Cl)n2)CC1	0.7	0.5	46	-0.18	25
C=CCN(CC=C)C(=O)Cc1ccc(F)cc1	0.7	1.2	-19	-0.09	26
COC(=O)C1=C(C)NC(=O)C1(NC(=O)CN1CCCC1=O)C(F)(F)F (stereo not given)	nt	nt	nt	0.72	nt
O=C(O)c1ccc(O)c(O)c1	nt	nt	nt	-1.8	nt
SMILES	CYP2C19 activ	CYP2C9 act	CYP2C9 inh	Cav32 inh	CYP2C19 inh
Cc1sc2ncnc(NCC(C)(C)N3CCOCC3)c2c1C	0.8	1	4	1.9	22
COc1cc(C)c(Cl)cc1S(=O)(=O)NCCCN1CCOCC1	0.3	1.3	-32	0.18	66*
Cc1ncoc1C(=O)Nc1ccccc1-c1ccccc1	0.8	0.7	30	0.75	16
Cc1nc2ccccn2c1C(=O)NCc1ccc2c(c1)OCO2	1	0.8	18	0.32	3
Clc1ccc(OCc2nnc(SCc3nc4ccccc4[nH]3)n2Cc2ccco2)cc1	0.9	0.4	62*	-8.5*	12
O=C(NC1(C(F)(F)F)C(=O)Nc2c1c(=O)[nH]c(=O)n2-c1ccc(F)cc1)c1cccnc1 (stereo not given)	1.1	1	-4	0.38	-12
CCCC(=NCC(=O)O)C1=C(O)C(C(=O)OC)C(C)(C)CC1=O (stereo not given)	0.9	1	-1	1	6
COc1ccc(NC(=O)CNS(=O)(=O)c2ccc3nc(C)sc3c2)c(OC)c1	0.7	0.5	51*	0.2	28
CC(C)CN(CC(C)C)S(=O)(=O)N1CCC(C(=O)NCCN2CCOCC2)CC1	1	0.9	10	-0.36	1
COc1cccc(CNC(=O)C2CCCN(S(C)(=O)=O)C2)c1 (stereo not given)	0.9	0.3	75*	-0.3	8
Cc1ccc(S(=O)(=O)NCC(=O)N(CCc2ccccc2)CC(=O)NCc2ccco2)cc1	0.3	0.5	53*	-3.6	72*
COc1ccc(OC)c2c1sc(=NC(=O)c1cccc(N3C(=O)CCC3=O)c1)n2C	1	1	-2	1.3	1
CCCCNC(=O)COC(=O)c1ccc(NS(=O)(=O)c2ccc3c(c2)OCCO3)cc1	0.7	0.1	91*	0.67	31
O=C(Nc1ccccc1F)c1cc2nc(C(F)F)cc(C(F)F)n2n1	nt	nt	nt	-0.84	nt
COC(=O)c1ccc(Cn2cnc3c(cnn3-c3ccc(F)cc3)c2=O)o1	0.8	0.5	50*	-0.11	15
C/C(CC(=O)Nc1ccc(OCc2ccccc2)cc1)=N\NC(=O)C(=O)Nc1ccccc1C	1.1	0.8	20	0.23	-11
COC(=O)NCC12CC3CC(C1)CC(CNC(=O)OC)(C3)C2	0.6	1.1	-13	0.11	38
COc1ccccc1CCn1cnc2c3cc(C)ccc3n(C)c2c1=O	0.1	0.3	71*	-2.4	93*
C#CCOCCOCCOCCNc1nc(N2CCN(C(=O)Cn3cc(CCO)nn3)CC2)nc(N2CCN(C(=O)[C@H]([C@@H](C)O)n3cc(CCCCN)nn3)CC2)n1	nt	nt	nt	0.073	nt
COc1ccc(N(CC(=O)N/N=C/c2ccco2)S(=O)(=O)c2ccccc2)cc1	0.4	0.8	20	-0.93	60*
c1ccc(-n2ncc3c(NCCN4CCOCC4)ncnc32)cc1	0.7	0.5	52*	-0.73	29
CCCOc1ccc(C(=O)NNC(=S)NC(=O)c2cc(-c3ccc(Cl)cc3)nc3ccccc23)cc1	0.9	0.5	50*	-6.7*	8
C=C(C)Cn1c(SCC(=O)O)nc2c1c(=O)[nH]c(=O)n2C	1.1	1.1	-6	-0.023	-10
C=CCSc1nc(N(CC)CC)c2sccc2n1	0.6	1	-3	-2	40
COc1c(N2CCN(C(=S)Nc3ccc(F)cc3)C(C)C2)c(F)cc2c(=O)c(C(=O)O)cn(C3CC3)c12 (stereo not given)	1.1	1	-1	3.6*	-6
SMILES	CYP2C19 activ	CYP2C9 act	CYP2C9 inh	Cav32 inh	CYP2C19 inh
Cc1cc(C)n(CC(=O)N2c3ccccc3Sc3ccccc32)n1	0.3	0.6	38	-1.8	67*
CCN(CC)S(=O)(=O)c1ccc(-c2nnc(SCc3nnc(-c4ccccc4)o3)o2)cc1	0.5	0.8	15	0.06	46
CCOC(=O)c1c(C)[nH]c(C(=O)COC(=O)CSC)c1C	0.6	0.4	56*	1.1	41
CCCCCCC(=O)Nc1cc2c(C)cc(=O)oc2cc1C	0.6	2.5*	-155	-0.07	41
COc1cc(S(=O)(=O)N(C)C)ccc1Br	0.8	3.1*	-206	0.073	21
CC1CCN(c2nc3ccc(C(=O)N4CCN(Cc5ccc6c(c5)OCO6)CC4)cc3s2)CC1	0.1	0.1	90*	nt	94*

Screening data (PubChem BioAssay)
